{"source": "the supplement of paper PMC8975748", "note": "Structures can show the parent of a compound that is named as a salt.", "data": [{"system": "Saccharomyces cerevisiae BY4741 SeMeCo community", "experiment": "z-score of subpopulation abundance vs DMSO median, subpopulation auxotrophic for HL; higher = larger share of this subpopulation than in DMSO controls", "conditions": "10 µM; 24 h; SM minimal medium; subpopulation (auxotrophy): HL", "experimental": "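Fluorescent four-plasmid SeMeCo (self-establishing metabolically cooperating S. cerevisiae BY4741 community; plasmids pH-mRuby2, pL-mWasabi, pU-eCFP, pM-TagRFP657) was grown 24 h in minimal SM medium with each Selleck FDA-approved drug at 10 µM in 384-well plates. Cells were fixed and imaged by high-content confocal microscopy. For each auxotrophic subpopulation (and the prototroph), a z-score gives the deviation from the DMSO vehicle-control population median.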", "values": [{"smiles": "CC(=O)OCC1=C(C(=O)O)N2C(=O)C(N)C2SC1", "note": "(stereo not given) [7-Aminocephalosporanic acid]", "z-score of subpopulation abundance": -0.23}, {"smiles": "Cc1cc(O)ccc1Cl", "note": "[Chlorocresol]", "z-score of subpopulation abundance": -0.86}, {"smiles": "CC(C)N(CCC(C(N)=O)(c1ccccc1)c1ccccn1)C(C)C", "note": "(stereo not given) [Disopyramide]", "z-score of subpopulation abundance": 2.14}, {"smiles": "CN1[C@@H]2C[C@@H](OC(=O)[C@H](CO)c3ccccc3)C[C@H]1[C@@H]1O[C@@H]12", "note": "[Scopolamine HBr trihydrate]", "z-score of subpopulation abundance": -0.72}, {"smiles": "CNC1CC(N)C(O)C(OC2OC(CO)C(O)C3OC4(OC(C(N)CO)C(O)C(O)C4O)OC23)C1O", "note": "(stereo not given) [Hygromycin B]", "z-score of subpopulation abundance": -0.22}, {"smiles": "CN(C)[C@@H]1C(=O)C(C(N)=O)=C(O)[C@@]2(O)C(=O)C3=C(O)c4c(O)cccc4[C@@](C)(O)[C@H]3[C@H](O)[C@@H]12", "note": "[Oxytetracycline (Terramycin)]", "z-score of subpopulation abundance": 0.77}, {"smiles": "CC[C@H]1CN2CC[C@]3(C(=O)Nc4ccccc43)[C@@H]2C[C@@H]1/C(=C\\OC)C(=O)OC", "note": "[Rhynchophylline]", "z-score of subpopulation abundance": 0.04}, {"smiles": "CN(C)C(=O)Oc1ccc[n+](C)c1", "note": "[Pyridostigmine Bromide]", "z-score of subpopulation abundance": 0.3}, {"smiles": "COC(=O)C1=CCCN(C)C1", "note": "[Arecoline HBr]", "z-score of subpopulation abundance": 0.21}, {"smiles": "C[C@@H]1O[C@@H](O[C@H]2C[C@@H](O)[C@]3(CO)[C@H]4[C@H](O)C[C@]5(C)[C@@H](C6=CC(=O)OC6)CC[C@]5(O)[C@@H]4CC[C@]3(O)C2)[C@H](O)[C@H](O)[C@H]1O", "note": "[Ouabain]", "z-score of subpopulation abundance": -1.05}, {"smiles": "CCN(C)C(=O)Oc1cccc([C@H](C)N(C)C)c1", "note": "[Rivastigmine]", "z-score of subpopulation abundance": -0.54}, {"smiles": "O=c1[nH]c2ccccc2n1CCCN1CCC(n2c(=O)[nH]c3cc(Cl)ccc32)CC1", "note": "[Domperidone]", "z-score of subpopulation abundance": 0.19}, {"smiles": "O=C(O[C@H]1C[C@H]2CC[C@@H](C1)[N+]21CCCC1)C(O)(c1ccccc1)c1ccccc1", "note": "[Trospium chloride]", "z-score of subpopulation abundance": -0.4}, {"smiles": "COc1ccc2c3c([nH]c2c1)C(C)=NCC3", "note": "[Harmaline]", "z-score of subpopulation abundance": 1.95}, {"smiles": "CCN(C)C(=O)Oc1cccc([C@H](C)N(C)C)c1", "note": "[Rivastigmine Tartrate]", "z-score of subpopulation abundance": 0.04}, {"smiles": "COc1cc2c(cc1OC)C1CC(=O)C(CC(C)C)CN1CC2", "note": "(stereo not given) [Tetrabenazine (Xenazine)]", "z-score of subpopulation abundance": 0.31}, {"smiles": "CCN1CC2(OC(=O)c3ccccc3NC(C)=O)CCC(OC)C34C1C(CC23)C1(O)CC(OC)C2CC4C1(O)C2OC", "note": "(stereo not given) [Lappaconitine]", "z-score of subpopulation abundance": -0.26}, {"smiles": "CC(NC(C)(C)C)C(=O)c1cccc(Cl)c1", "note": "(stereo not given) [Amfebutamone (Bupropion) HCl]", "z-score of subpopulation abundance": 0.03}, {"smiles": "COc1ccc(C(CN(C)C)C2(O)CCCCC2)cc1", "note": "(stereo not given) [Venlafaxine HCl]", "z-score of subpopulation abundance": 1.07}, {"smiles": "CCN(CC)CCOC(=O)C(O)(c1ccccc1)c1ccccc1", "note": "[Benactyzine hydrochloride]", "z-score of subpopulation abundance": -0.47}, {"smiles": "CCCN1C[C@H](CSC)C[C@@H]2c3cccc4[nH]cc(c34)C[C@H]21", "note": "[Pergolide Mesylate]", "z-score of subpopulation abundance": -0.35}, {"smiles": "C=C(C)[C@H]1Cc2c(ccc3c2O[C@@H]2COc4cc(OC)c(OC)cc4[C@@H]2C3=O)O1", "note": "[Rotenone (Barbasco)]", "z-score of subpopulation abundance": 0.53}, {"smiles": "CN1C(=O)COc2c(C(=O)NC3CN4CCC3CC4)cc(Cl)cc21", "note": "(stereo not given) [Azasetron HCl]", "z-score of subpopulation abundance": 1.41}, {"smiles": "C=CC[C@]1(O)CC[C@H]2[C@@H]3CCC4=CC(=O)CCC4=C3C=C[C@@]21C", "note": "[Altrenogest]", "z-score of subpopulation abundance": 0.59}, {"smiles": "CC(C)(O)C(Cl)(Cl)Cl", "note": "[Chlorobutanol]", "z-score of subpopulation abundance": -0.54}, {"smiles": "C[N+]1(C)[C@@H]2C[C@@H](OC(=O)[C@H](CO)c3ccccc3)C[C@H]1[C@@H]1O[C@@H]12", "note": "[Methscopolamine]", "z-score of subpopulation abundance": -0.05}, {"smiles": "N[C@@H]1C[C@H]1c1ccccc1", "note": "[Tranylcypromine (2-PCPA) HCl]", "z-score of subpopulation abundance": -0.72}, {"smiles": "N#Cc1nn(-c2c(Cl)cc(C(F)(F)F)cc2Cl)c(N)c1[S+]([O-])C(F)(F)F", "note": "(stereo not given) [Fipronil]", "z-score of subpopulation abundance": 0.71}, {"smiles": "CCC1=C[C@H]2CN3CCc4c([nH]c5ccccc45)[C@](C(=O)OC)(C2)[C@H]13", "note": "[Catharanthine]", "z-score of subpopulation abundance": -1.12}, {"smiles": "O=c1cccc2n1C[C@@H]1CNC[C@H]2C1", "note": "[Cytisine]", "z-score of subpopulation abundance": -0.4}, {"smiles": "CCOC(=O)Nc1ccc(NCc2ccc(F)cc2)cc1N", "note": "[Retigabine 2HCl]", "z-score of subpopulation abundance": 1.24}, {"smiles": "CN(C)[C@@H]1C(=O)C(C(N)=O)=C(O)[C@@]2(O)C(=O)C3=C(O)c4c(O)cccc4[C@@](C)(O)[C@H]3[C@H](O)[C@@H]12", "note": "[Oxytetracycline Dihydrate]", "z-score of subpopulation abundance": 0.03}, {"smiles": "CN[C@@H]1[C@@H](O)[C@@H](O[C@@H]2[C@@H](O)[C@H](O[C@H]3O[C@H]([C@@H](C)O)[C@@H](O)[C@H](O)[C@H]3N)[C@@H](N)C[C@H]2N)OC[C@]1(C)O", "note": "[Geneticin (G418 Sulfate)]", "z-score of subpopulation abundance": -0.02}, {"smiles": "CC[C@@H](C(N)=O)N1CCCC1=O", "note": "[Levetiracetam]", "z-score of subpopulation abundance": -1.01}, {"smiles": "Cc1cc(C(C#N)c2ccc(Cl)cc2)c(Cl)cc1NC(=O)c1cc(I)cc(I)c1O", "note": "(stereo not given) [Closantel]", "z-score of subpopulation abundance": 0.7}, {"smiles": "Nc1ccncc1", "note": "[4-Aminopyridine]", "z-score of subpopulation abundance": 0.38}, {"smiles": "CN1[C@@H]2C[C@@H](OC(=O)[C@H](CO)c3ccccc3)C[C@H]1[C@@H]1O[C@@H]12", "note": "[Scopolamine HBr]", "z-score of subpopulation abundance": -0.91}, {"smiles": "C=CCN1C[C@H](C(=O)N(CCCN(C)C)C(=O)NCC)C[C@@H]2c3cccc4[nH]cc(c34)C[C@H]21", "note": "[Cabergoline]", "z-score of subpopulation abundance": -0.49}, {"smiles": "CN(C)C(=O)Oc1cccc([N+](C)(C)C)c1", "note": "[Neostigmine Bromide]", "z-score of subpopulation abundance": -0.44}, {"smiles": "COc1ccc(C=O)cc1", "note": "[p-Anisaldehyde]", "z-score of subpopulation abundance": -0.29}]}]}
